From ChEMBL document CHEMBL1157539, “Thousands of chemical starting points for antimalarial lead identification” (Nature, 2010)

These molecules were tested on HepG2 (assay: GSK_TCMDC: Percent inhibition of human HepG2 cell line. Test compounds present at 10uM.).
Assay type: functional

| Structure (SMILES) | Inhibition |
| --- | --- |
| CCc1cc2c(Sc3nc4ccccc4[nH]3)ncnc2s1 | 6% |
| CCN(CC)CCCN(Cc1ccc(-c2ccc(C(F)(F)F)cc2)cc1)C(=O)Cn1c(SCc2cccc(F)c2F)cc(=O)c2ccccc21.O=C(O)C(O)C(O)C(=O)O | 45% |
| CCC(CC)n1cc2c(ccc3nc(N)nc(N)c32)n1 | 61% |
| CCOc1cc(C(=O)NCc2cccc(C(F)(F)F)c2)ccc1-c1nc2cc(Cl)ccc2[nH]1 | 7% |
| COc1ccc(CC(=O)Nc2ccc(-c3cccc(-c4nc5cccc(C)c5[nH]4)c3)cc2)cc1O | 6% |
| Cc1ccc(Oc2cnn(C)c(=O)c2Nc2cccc(C(=O)NCCc3ccccn3)c2)c(C)c1 | 0% |
| COc1ccc2nccc([C@@H](O)CN3CCC(NCCOc4ccccc4[N+](=O)[O-])CC3)c2c1.O=C(O)C(=O)O | 4% |
| CS(=O)(=O)CCNCc1ccc(-c2ccc3ncnc(Nc4ccc(OCc5ccccc5)c(Cl)c4)c3c2)o1.Cl [GW574783B] | 4% |
| O=C(O)C(F)(F)F.O=C1CCCN1CCCNCc1ccc(-c2ccc(-c3nc4cc(C(F)(F)F)ccc4[nH]3)s2)cc1 | 9% |
| COc1ccc(NC(=O)c2cccc(Br)c2)cc1N1CCN(CCCCCCCN2CCN(c3cc(NC(=O)c4cccc(Br)c4)ccc3OC)CC2)CC1.Cl | 97% |
| CNc1c2c(nc3ccc(NC(=O)CCCCCCc4ccccc4)cc13)CCCC2.Cl | 0% |
| COc1ccc2ccccc2c1CCCCN1CCN(CC(c2ccc(F)cc2)N2CCN(C(C)C)CC2)CC1.Cl (centres undefined) | 92% |
| Cn1cnc2c(Nc3ccncc3)nc(-c3ccc4ccccc4c3)nc21 | 55% |
| CC(C)NCc1cccc(-c2ccc(-c3nc4ccccc4[nH]3)cc2)c1.O=C(O)C(F)(F)F | 4% |
| O=C(N[C@@H](Cc1ccccc1)C(=O)NCc1cccc2ccccc12)c1ccc(O)c(-c2ccc(Cl)c(Cl)c2)c1 | 0% |
| O=C(Nc1ccc2c(c1)CCNCC2)Nc1ccc2ccccc2c1.O=C(O)C(F)(F)F | 0% |
| COc1ccccc1C1CCN(CCCCNC(=O)c2ccc(/C=C/c3cc(Cl)cc(Cl)c3)cc2)CC1 | 36% |
| COc1cc(OC)c(NC(=O)C2c3ccccc3C(=O)N(CC(C)C)C2c2cccs2)cc1Cl (centres undefined) | 9% |
| CN(CC(=O)Nc1ccc(F)cc1)C(=O)c1ccc(-c2ccc(F)cc2)o1 | 3% |
| COc1ccc(C2CC(=O)C3=C(C2)NC(C)=C(C(=O)OC(C)C)C3c2cccc(O)c2)cc1OC (centres undefined) | 0% |
| CC(=O)c1ccc(-n2ccnc2)cc1 | 0% |
| COc1cc2ccccc2c(OC)c1CCNCCCCNCCc1c(OC)cc2ccccc2c1OC.CS(=O)(=O)O | 100% |
| Cc1cccc2nc(-c3ccc(-c4ccc(CNCCCNS(C)(=O)=O)cc4)s3)[nH]c12.O=C(O)C(F)(F)F | 13% |
| CN(CCCCCNC(=O)/C=C/c1ccc(Cl)c(Cl)c1)CCCCc1c[nH]c2ccccc12 | 17% |
| Cc1nc(N)nc(N)c1CCCOc1ccccc1Br | 53% |
| CCOC(=O)NC1=NC(=N)N(OCCCOc2cc(Cl)c(Cl)cc2Cl)C(C)(C)N1 | 63% |
| O=C(Nc1ccc(-c2cccc(-c3nc4cc(C(F)(F)F)ccc4[nH]3)c2)cc1)Nc1ccc(Cl)c(Cl)c1 | 42% |
| O=C(O)C(F)(F)F.c1ccc(CNCc2cccc(-c3cccc(-c4nc5ccccc5[nH]4)c3)c2)cc1 | 12% |
| CCCCCOc1c(CCC)cc(Cc2cnc(N)nc2N)cc1CCC | 58% |
